Potency and affinity values are given separately. Activity calls are given as the source filed them.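 Rule for the calls: active = in all runs, an absorbance decrease of 25% or more of the average positive control decrease; inconclusive = runs conflict, with both active and inactive results; inactive = all runs inactive, opposite-direction effects included.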
Target: Protein disulfide-isomerase A6 (Homo sapiens) (UniProt Q15084)
Experiment: inhibitors of ERp5-mediated insulin aggregation, dose response, biochemical, turbidity, absorbance 650 nm, cherry-picked samples (AID 720566);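 note: negative values mean less insulin aggregation so ERp5 inhibition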

Chain of Protein disulfide-isomerase A6 (Homo sapiens) (Q15084 whole entry, looked up): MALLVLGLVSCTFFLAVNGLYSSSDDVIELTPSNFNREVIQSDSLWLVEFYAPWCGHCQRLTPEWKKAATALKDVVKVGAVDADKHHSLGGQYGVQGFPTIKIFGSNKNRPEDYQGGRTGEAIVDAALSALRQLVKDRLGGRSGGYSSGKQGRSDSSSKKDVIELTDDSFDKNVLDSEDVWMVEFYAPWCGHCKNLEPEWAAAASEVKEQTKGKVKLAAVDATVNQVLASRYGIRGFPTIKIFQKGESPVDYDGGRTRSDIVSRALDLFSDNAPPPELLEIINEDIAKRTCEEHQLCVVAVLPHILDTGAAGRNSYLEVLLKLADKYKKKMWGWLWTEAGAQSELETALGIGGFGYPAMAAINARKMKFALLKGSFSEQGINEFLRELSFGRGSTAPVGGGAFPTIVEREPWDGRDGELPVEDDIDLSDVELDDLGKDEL

| Compound | outcome |
| --- | --- |
| C[C@@H]1CN([C@H](C)CO)C(=O)Cc2cc(NC(=O)Nc3cccc4ccccc34)ccc2O[C@@H]1CN(C)C(=O)Nc1cccc2ccccc12 | inactive |
| O=C(C[C@@H]1C[C@H]2c3cc(NS(=O)(=O)c4ccccc4)ccc3O[C@H]2[C@H](CO)O1)NC1CCCCC1 | inactive |
| COc1ccccc1CN(C)c1ccc(S(=O)(=O)N2CCN(C)CC2)cn1 | inactive |
| CN(CC(=O)Nc1ccc(F)cc1)CC(=O)NC1CCCCC1 | inactive |
| CCCNC(=O)C[C@H]1C[C@H]2c3cc(NS(C)(=O)=O)ccc3O[C@H]2[C@@H](CO)O1 | inactive |
| COc1ccccc1S(=O)(=O)N1C[C@H](O)COC[C@H]2O[C@@H](CC(=O)O)CC[C@@H]21 | inactive |
| CCc1csc(CCNC(=O)C2CCC(=O)N(CCc3cccc(F)c3)C2)n1 (centres undefined) | inactive |
| C/C=C/c1ccc2c(c1)O[C@H](CN(C)Cc1cncnc1)[C@H](C)CN([C@@H](C)CO)S2(=O)=O | inactive |
| COc1ccc2c3c([nH]c2c1)[C@@H](CO)N(C(=O)c1ccc(F)cc1)CC31CCN(C(=O)Nc2cccc(F)c2)CC1 | inactive |
| COc1ccc2c3c([nH]c2c1)[C@@H](CO)N(Cc1nccs1)CC31CN(C(=O)C2CCCC2)C1 | inactive |
| Cc1cccc(Oc2ccc(NS(=O)(=O)c3ccc(C)c(C(=O)O)c3)cc2)c1 | inactive |
| COc1cccc(C(=O)OCC(=O)c2[nH]c(C)c(C(C)=O)c2C)c1 | inactive |
| C/C=C/c1ccc2c(c1)O[C@@H](CN(C)S(C)(=O)=O)[C@H](C)CN([C@@H](C)CO)S2(=O)=O | inactive |
| COCC(=O)N(C)C[C@@H]1Oc2cc(C#CC(C)(C)O)ccc2S(=O)(=O)N([C@H](C)CO)C[C@@H]1C | inactive |
| C[C@@H]1CN([C@@H](C)CO)C(=O)c2cc(C#CC3CCCCC3)cnc2O[C@@H]1CN(C)S(=O)(=O)c1ccccc1 | inactive |
| O=C(NN=c1c(=O)c2ccccc2c1=O)c1ccccc1 | inactive |
| CC(C)CC#Cc1cnc2c(c1)C(=O)N([C@H](C)CO)C[C@H](C)[C@H](CN(C)Cc1ccccc1C(=O)O)O2 | inactive |

| Compound | outcome |
| --- | --- |
| CCC(=O)Nc1ccc2c(c1)C(=O)N(C)[C@H]1CC[C@@H](CC(=O)NCC3CC3)O[C@@H]1CO2 | inactive |
| O=C(c1cccc(F)c1)N1CCCCN2[C@H](C1)[C@H](c1ccc(-c3ccccc3)cc1)[C@@H]2CO | inactive |
| COc1cccc(S(=O)(=O)N2CC3(CN(C(=O)Nc4cccc(F)c4)[C@H](CO)c4[nH]c5cc(OC)ccc5c43)C2)c1 | inactive |
| Cc1ccc(S(=O)(=O)N2CCN(C(=O)CCc3nc4ccccc4c(=O)[nH]3)CC2)c(C)c1 | inactive |
| C[C@H]1CN([C@@H](C)CO)C(=O)CCCn2cc(nn2)CO[C@@H]1CN(C)Cc1cccc(C(F)(F)F)c1 | inactive |
| O=C(NCCCN1CCCC1)c1ccc(CS(=O)(=O)c2c(Cl)cccc2Cl)o1 | inactive |
| COc1ccc2c3c([nH]c2c1)[C@H](CO)N(C(=O)c1ccc(F)cc1)CC31CCN(C(=O)Nc2cccc(F)c2)CC1 | inactive |
| CCC(=O)Nc1ccc2c(c1)C(=O)N(C)[C@@H]1CC[C@@H](CC(=O)NCC3CC3)O[C@@H]1CO2 | inactive |
| C[C@@H]1CN([C@H](C)CO)C(=O)c2cc(C#CCN(C)C)cnc2O[C@H]1CN(C)Cc1cccc(F)c1 | inactive |
| CC(C)(C)c1cc(NC(=O)c2ccco2)no1 | inactive |
| Cc1ccc(NC(=O)c2cccc(S(C)(=O)=O)c2)cc1 | inactive |
| CN1C(=O)c2cc(NC(=O)C3CCCCC3)ccc2OC[C@@H]2O[C@@H](CC(=O)NC3CCCC3)CC[C@H]21 | inactive |
| C[C@@H]1CN([C@H](C)CO)C(=O)Cc2cc(NC(=O)Nc3cccc4ccccc34)ccc2O[C@@H]1CN(C)Cc1ccc(C(F)(F)F)cc1 | inactive |
| CN(C)C(=O)C[C@H]1C[C@H]2c3cc(NS(C)(=O)=O)ccc3O[C@H]2[C@@H](CO)O1 | inactive |
| C[C@@H]1CN([C@H](C)CO)C(=O)c2cccc(NC(=O)Nc3cccc4ccccc34)c2O[C@@H]1CN(C)C(=O)Nc1ccc(C(F)(F)F)cc1 | inactive |
| COc1ccc(NC(=O)N(C)C[C@H]2Oc3ccc(NS(=O)(=O)c4ccccc4)cc3C(=O)N([C@@H](C)CO)C[C@@H]2C)cc1 | inactive |
| Cc1noc(C)c1NC(=O)Nc1ccc2c(c1)C(=O)N([C@H](C)CO)C[C@@H](C)[C@@H](CN(C)C(=O)Nc1ccc(F)cc1)O2 | inactive |
